Assay results reported in PubChem BioAssay AID1159580 (chemical genetic matrix, 2015).
Screen size: about 5,500 compounds; about 2,000 (36%) were called active. Roughly 18% stayed inconclusive and do not appear here. Rule as the data show it: active = normalized growth mostly below about 0.91 (no sharp cut-off); inconclusive = no clear call, values can overlap the other calls; inactive = mostly above about 0.92. The list shows a part of the results.

Assay: chemical genetic growth profiling, strain panel (AID 1159580);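 also: tested at 20 µM; growth read once vehicle control cultures reached saturation at 30 °C; 1 = growth at the plate median or of vehicle wells; lower values mean less growth of the strain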
Settings: growth OD

Measured: normalized growth

Cc1ccccc1OCC(O)CO (stereo not given)
inactive: S. cerevisiae deletion strains, locus YJR066W, strain TOR1, active compounds read low 0.913 | S. cerevisiae deletion strains, locus YJR075W, strain HOC1, active compounds read low 1.04 | S. cerevisiae deletion strains, locus YKL009W, strain mrt4, active compounds read low 0.987 | S. cerevisiae deletion strains, locus YKL068W, active compounds read low 0.996 | S. cerevisiae deletion strains, locus YKL085W, strain MDH1 (second series), active compounds read low 1.04 | S. cerevisiae deletion strains, locus YKL085W, strain MDH1, active compounds read low 1.04 | S. cerevisiae deletion strains, locus YKL160W, strain elf1, active compounds read low 0.986 | S. cerevisiae deletion strains, locus YKL190W, strain CNB1, active compounds read low 1.01 | S. cerevisiae deletion strains, locus YKR001C, strain vps1, active compounds read low 0.991 | S. cerevisiae deletion strains, locus YKR026C, strain gcn3, active compounds read low 0.928 | S. cerevisiae deletion strains, locus YKR091W, strain srl3, active compounds read low 0.984 | S. cerevisiae deletion strains, locus YLL001W, strain dnm1, active compounds read low 0.985 | S. cerevisiae deletion strains, locus YLL026W, active compounds read low 0.983 | S. cerevisiae deletion strains, locus YLL041C, strain sdh2, active compounds read low 0.985 | S. cerevisiae deletion strains, locus YLR027C, strain aat2, active compounds read low 0.957 | S. cerevisiae deletion strains, locus YLR039C, strain RIC1, active compounds read low 1.02 | S. cerevisiae deletion strains, locus YLR058C, strain SHM2, active compounds read low 1.02 | S. cerevisiae deletion strains, locus YLR102C, strain apc9, active compounds read low 0.991 | S. cerevisiae deletion strains, locus YLR113W, strain HOG1, active compounds read low 0.971 | S. cerevisiae deletion strains, locus YLR221C, strain rsa3, active compounds read low 0.982 | S. cerevisiae deletion strains, locus YLR258W, strain gsy2, active compounds read low 0.98 | S. cerevisiae deletion strains, locus YLR262C, strain YPT6 (second series), active compounds read low 0.973 | S. cerevisiae deletion strains, locus YLR262C, strain YPT6, active compounds read low 1.02 | S. cerevisiae deletion strains, locus YLR268W, strain sec22, active compounds read low 0.996 | S. cerevisiae deletion strains, locus YLR320W, strain mms22, active compounds read low 0.964 | S. cerevisiae deletion strains, locus YLR330W, strain CHS5, active compounds read low 1.01 | S. cerevisiae deletion strains, locus YLR342W, strain FKS1 (second series), active compounds read low 1.04 | S. cerevisiae deletion strains, locus YLR342W, strain FKS1, active compounds read low 0.966 | S. cerevisiae deletion strains, locus YLR357W, strain rsc2, active compounds read low 0.982 | S. cerevisiae deletion strains, locus YLR370C, strain arc18, active compounds read low 0.979 | S. cerevisiae deletion strains, locus YLR371W, strain rom2, active compounds read low 0.992 | S. cerevisiae deletion strains, locus YLR384C, strain iki3, active compounds read low 0.992 | S. cerevisiae deletion strains, locus YLR418C, strain cdc73, active compounds read low 1.01 | S. cerevisiae deletion strains, locus YML016C, strain PPZ1, active compounds read low 1.02 | S. cerevisiae deletion strains, locus YML032C, strain rad52, active compounds read low 0.992 | S. cerevisiae deletion strains, locus YML120C, strain ndi1, active compounds read low 0.965 | S. cerevisiae deletion strains, locus YML124C, strain tub3, active compounds read low 0.993 | S. cerevisiae deletion strains, locus YMR058W, strain fet3, active compounds read low 0.98 | S. cerevisiae deletion strains, locus YMR078C, strain ctf18, active compounds read low 0.995 | S. cerevisiae deletion strains, locus YMR125W, strain sto1, active compounds read low 0.953 | S. cerevisiae deletion strains, locus YMR129W, active compounds read low 0.99 | S. cerevisiae deletion strains, locus YMR205C, strain PFK2, active compounds read low 0.975 | S. cerevisiae deletion strains, locus YMR223W, strain ubp8, active compounds read low 0.991 | S. cerevisiae deletion strains, locus YMR231W, strain pep5, active compounds read low 0.988 | S. cerevisiae deletion strains, locus YMR263W, strain SAP30, active compounds read low 1.03 | S. cerevisiae deletion strains, locus YMR307W, strain GAS1, active compounds read low 1.09 | S. cerevisiae deletion strains, locus YNL067W, strain RPL9B, active compounds read low 1.03 | S. cerevisiae deletion strains, locus YNL071W, strain lat1, active compounds read low 0.977 | S. cerevisiae deletion strains, locus YNL183C, strain NPR1, active compounds read low 0.919 | S. cerevisiae deletion strains, locus YNL209W, strain ssb2, active compounds read low 0.984 | S. cerevisiae deletion strains, locus YNL233W, strain BNI4, active compounds read low 1.04 | S. cerevisiae deletion strains, locus YNL248C, strain rpa49, active compounds read low 0.977 | S. cerevisiae deletion strains, locus YNL250W, strain rad50, active compounds read low 0.995 | S. cerevisiae deletion strains, locus YNL271C, strain bni1, active compounds read low 0.989 | S. cerevisiae deletion strains, locus YNL298W, strain CLA4, active compounds read low 0.993 | S. cerevisiae deletion strains, locus YNL307C, strain MCK1, active compounds read low 0.994 | S. cerevisiae deletion strains, locus YNL322C, strain KRE1 (second series), active compounds read low 0.979 | S. cerevisiae deletion strains, locus YNL322C, strain KRE1, active compounds read low 1.01 | S. cerevisiae deletion strains, locus YNR049C, strain mso1, active compounds read low 0.955 | S. cerevisiae deletion strains, locus YNR052C, strain pop2, active compounds read low 0.991 | S. cerevisiae deletion strains, locus YOL006C, strain TOP1, active compounds read low 1.11 | S. cerevisiae deletion strains, locus YOL012C, strain htz1 0.987 | S. cerevisiae deletion strains, locus YOL147C, strain pex11, active compounds read low 0.992 | S. cerevisiae deletion strains, locus YOR001W, strain rrp6, active compounds read low 0.963 | S. cerevisiae deletion strains, locus YOR061W, strain CKA2, active compounds read low 1.02 | S. cerevisiae deletion strains, locus YOR069W, strain VPS5, active compounds read low 1.01 | S. cerevisiae deletion strains, locus YOR070C, strain gyp1, active compounds read low 0.969 | S. cerevisiae deletion strains, locus YOR080W, strain dia2, active compounds read low 0.968 | S. cerevisiae deletion strains, locus YOR083W, strain WHI5, active compounds read low 0.967 | S. cerevisiae deletion strains, locus YOR106W, strain vam3, active compounds read low 0.96 | S. cerevisiae deletion strains, locus YOR136W, strain idh2, active compounds read low 0.998 | S. cerevisiae deletion strains, locus YOR144C, strain elg1, active compounds read low 0.99 | S. cerevisiae deletion strains, locus YOR184W, strain ser1, active compounds read low 1.01 | S. cerevisiae deletion strains, locus YOR231W, strain MKK1, active compounds read low 0.974 | S. cerevisiae deletion strains, locus YOR265W, strain rbl2, active compounds read low 0.968 | S. cerevisiae deletion strains, locus YOR270C, strain vph1, active compounds read low 0.911 | S. cerevisiae deletion strains, locus YOR290C, strain snf2, active compounds read low 0.969 | S. cerevisiae deletion strains, locus YOR316C, strain cot1, active compounds read low 0.992 | S. cerevisiae deletion strains, locus YPL051W, strain arl3, active compounds read low 0.981 | S. cerevisiae deletion strains, locus YPL055C, strain LGE1, active compounds read low 1.07 | S. cerevisiae deletion strains, locus YPL078C, strain atp4, active compounds read low 0.971 | S. cerevisiae deletion strains, locus YPL106C, strain sse1, active compounds read low 0.958 | S. cerevisiae deletion strains, locus YPL240C, strain hsp82, active compounds read low 0.992 | S. cerevisiae deletion strains, locus YPL256C, strain CLN2, active compounds read low 0.974 | S. cerevisiae deletion strains, locus YPR119W, strain clb2, active compounds read low 0.997 | S. cerevisiae deletion strains, locus YPR141C, strain kar3, active compounds read low 0.989 | S. cerevisiae deletion strains, locus YPR163C, strain tif3, active compounds read low 0.991 | S. cerevisiae deletion strains, locus YPR167C, strain met16, active compounds read low 0.998 | S. cerevisiae deletion strains, strain wtn01, active compounds read low 1 | S. cerevisiae strains, strain wild type, active compounds read low 1.02
